Data on 40 molecules can be found in PubChem BioAssay (EPA / NIEHS).

As a reminder, the AC50 is the concentration at which the activity in the assay is half-maximal.

Activity calls are given as the source filed them. The calls were made as follows: active = hit-call score of the fitted dose curve at least 0.9, where 1 is the maximum; inactive = score below 0.9.

Read-out in the test: Macrophage colony-stimulating factor (MCSF), CSF1 (gene 1435)
The test can be described thus: BSK_LPS_MCSF: BioMAP Diversity Plus: LPS Assay for Macrophage colony-stimulating factor (MCSF) Biomarker Activity (AID 2283083). As to conditions: primary human HUVEC with PBMC; actives raise or lower the signal. The method, then:
BSK_LPS is a cell-based, multiplexed-readout assay that uses umbilical vein endothelium and peripheral blood mononuclear cells, a human vascular primary cell co-culture, with measurements taken at 24 hours after chemical dosing in a 96-well plate.BSK_LPS_MCSF is an assay component measured in the BSK_LPS assay. It measures M-CSF antibody related to regulation of gene expression using ELISA technology.Data from the assay component BSK_LPS_MCSF was analyzed into 1 assay endpoint. This assay endpoint, BSK_LPS_MCSF, was analyzed with bidirectional fitting relative to DMSO as the negative control and baseline of activity. Using a type of binding reporter, gain or loss-of-signal activity can be used to understand changes in the signaling as they relate to the gene CSF1. Furthermore, this assay endpoint can be referred to as a primary readout, because this assay has produced multiple assay endpoints where this one serves a signaling function. To generalize the intended target to other relatable targets, this assay endpoint is annotated to the cytokine intended target family, where the subfamily is colony stimulating factor.
The levels of cell surface (or secreted, indicated by the prefix "s") biomarker endpoints were measured by ELISA. Overt cytotoxicity to cells in confluent adherent cultures (all systems other than the BT system) was assessed by measuring total protein levels using sulforhodamine B (SRB) staining in parallel cultures at the time of biomarker measurements, indicated as SRB endpoints. For proliferation assays for adherent cell types, individual cell types are cultured at sub-confluence and relative cell numbers quantified by SRB staining at time points optimized for each system (48 h: 3C and CASM3C systems; 72 h: BT and HDF3CGF systems; 96 h: SAg system). SRB was performed by staining cells with 0.1% SRB after fixation with 10% TCA and reading wells at 560 nm.Viability and proliferation of PBMC (T cells) was quantified by Alamar Blue reduction for the SAg and BT systems. For PBMC viability (referred to as PBMC Cytotoxicity within the assay endpoint names), cells were plated (75,000/well in a 96-well plate) and then chemical samples added for 1 h before addition of activators, SEB and TSST-1 (20 ng/mL final concentration each). Cells were incubated for 90 h. Then, Alamar Blue (20 uL/well) (Invitrogen, Cat DAL1100) was added for 6 h, and the plates were read with a fluorescence microplate reader at 546/580 nm (excitation/emission). For PBMC proliferation, cells were plated and activated as above but incubated for only 16 h prior to addition of Alamar Blue. Plates were read after 6 h.
As to `CCOc1nc(F)cc2nc(S(=O)(=O)Nc3c(Cl)cccc3Cl)nn12`, the outcome was inactive.

Turning to `CC(C)NC(=O)N1CC(=O)N(c2cc(Cl)cc(Cl)c2)C1=O`, the result was inactive.

Regarding `Cn1c(-c2ccccc2)cc(-c2ccccc2)[n+]1C`, the outcome was inactive.

Consider `CCOP(=S)(OCC)Oc1nc(Cl)n(C(C)C)n1`, for which the result was inactive.

Take `CNC(=O)Oc1cccc2ccccc12`: the AC50 was 20 µM (active).

For the molecule `Cc1ccc(N=CN(C)C=Nc2ccc(C)cc2C)c(C)c1`, the AC50 was 32.6 µM (active).

`Clc1nc(Cl)nc(Nc2ccccc2Cl)n1`: the result was inactive.

As to `C=C(C)CN(CC)c1c([N+](=O)[O-])cc(C(F)(F)F)cc1[N+](=O)[O-]`, the result was inactive.

On to `CSC(=O)c1c(C(F)F)nc(C(F)(F)F)c(C(=O)SC)c1CC(C)C`, for which the AC50 is 20 µM (active).

As for `COc1cc(Cl)c(OC)cc1Cl`, the outcome was inactive.

Take `O=C(O)c1c(Cl)ccc2cc(Cl)cnc12`: the result was inactive.

For `Cc1cc(C)nc(Nc2ccccc2)n1`, the result was inactive.

Regarding `CC(C)Nc1nc(Cl)nc(NC(C)C)n1`, the result was inactive.

Take `COC(=O)c1c(C(F)F)nc(C(F)(F)F)c(C2=NCCS2)c1CC(C)C`: the AC50 was 14.3 µM (active).

Take `Nc1c(Cl)c(F)nc(OCC(=O)O)c1Cl`: the result was inactive.

For the molecule `CN=C=S`, the result was inactive.

On to `CCOP(=O)(OCC)Oc1nc(Cl)c(Cl)cc1Cl`, for which the result was inactive.

As for `CCN(CC)c1nc(C)cc(OP(=S)(OC)OC)n1`, the AC50 is 20 µM (active).

Turning to `COc1cc(OC)nc(NC(=O)NS(=O)(=O)c2ncccc2OCC(F)(F)F)n1`, the result was inactive.

For `CC(C)C1(C)N=C(c2ncccc2C(=O)O)NC1=O` (stereo not given), the outcome was inactive.

With `COCc1cnc(C2=NC(C)(C(C)C)C(=O)N2)c(C(=O)O)c1` (stereo not given), the outcome was inactive.

On to `COP(=O)(OC)O/C(C)=C/C(=O)N(C)C`, for which the result was inactive.

With `Clc1cccc(C(Cl)(Cl)Cl)n1`, the outcome was inactive.

With `CC(C)(C)C(=O)C(Oc1ccc(Cl)cc1)n1cncn1` (stereo not given), the result was inactive.

In the case of `COC(=O)NS(=O)(=O)c1ccc(N)cc1`, the outcome was inactive.

On to `Cc1c(COC(=O)[C@@H]2[C@H](/C=C(\Cl)C(F)(F)F)C2(C)C)cccc1-c1ccccc1`, for which the AC50 was 3.53 µM (active).

As to `O=C(Nc1ccccc1-c1ccc(Cl)cc1)c1cccnc1Cl`, the result was inactive.

Consider `COCC(C)N(C(=O)CCl)c1c(C)csc1C` (stereo not given), for which the outcome was inactive.

Take `N#Cc1c[nH]cc1-c1cccc2c1OC(F)(F)O2`: the AC50 was 26.3 µM (active).

`COC(=O)N(C(=O)N1CO[C@@]2(C(=O)OC)Cc3cc(Cl)ccc3C2=N1)c1ccc(OC(F)(F)F)cc1`: the outcome was inactive.

On to `CO/N=C(/C1=NOCCO1)c1ccccc1Oc1ncnc(Oc2ccccc2Cl)c1F`, for which the AC50 was 19.2 µM (active).

For the molecule `Nc1c(Cl)c(Cl)nc(C(=O)O)c1Cl`, the result was inactive.

Consider `CCN(CC)C(=O)C(C)Oc1cccc2ccccc12` (stereo not given), for which the concentration at half-maximal activity (AC50) was 0.274 µM (active).

On to `C=CCOC(=O)C(C)(C)OC(=O)c1cc(-n2c(=O)cc(C(F)(F)F)n(C)c2=O)ccc1Cl`, for which the AC50 was 13.9 µM (active).

As for `Cc1nc(N(C)C)nc(OC(=O)N(C)C)c1C`, the outcome was inactive.

As to `Nc1cnn(-c2ccccc2)c(=O)c1Cl`, the outcome was inactive.

In the case of `CS(=O)(=O)c1cc(C(F)(F)F)ccc1C(=O)c1cnoc1C1CC1`, the outcome was inactive.

On to `CCCCOCN(C(=O)CCl)c1c(CC)cccc1CC`, for which the AC50 is 27 µM (active).

Take `CN/C(=N\[N+](=O)[O-])NCc1cnc(Cl)s1`: the outcome was inactive.

Turning to `Cc1cnc(C2=NC(C)(C(C)C)C(=O)N2)c(C(=O)O)c1` (stereo not given), the outcome was inactive.
